According to PubChem BioAssay AID651725 (National Center for Advancing Translational Sciences (NCATS), 2012):
Among all 360,000 compounds or so, about 2,000 (0.56%) were called active. Inconclusive results (about 2%) are left out. What follows is part of a selection rich in actives, with near analogues and random picks from the rest. Values without a mark were called inactive. No stated cut-off is given here; in the data, active means activity change below about -65%; inconclusive means mostly about -30% to -63%; inactive means weaker than that.

molecular target: Homeobox protein SIX1 (Homo sapiens) + Protein phosphatase EYA2 (Homo sapiens) (UniProt Q15475+O00167); assay: qHTS Assay for Inhibitors of the Six1/Eya2 Interaction; conditions: AlphaScreen GST-Six1/His-Eya2 binding, biochemical; stronger effect = lower value
Sequence (O00167 whole entry, looked up): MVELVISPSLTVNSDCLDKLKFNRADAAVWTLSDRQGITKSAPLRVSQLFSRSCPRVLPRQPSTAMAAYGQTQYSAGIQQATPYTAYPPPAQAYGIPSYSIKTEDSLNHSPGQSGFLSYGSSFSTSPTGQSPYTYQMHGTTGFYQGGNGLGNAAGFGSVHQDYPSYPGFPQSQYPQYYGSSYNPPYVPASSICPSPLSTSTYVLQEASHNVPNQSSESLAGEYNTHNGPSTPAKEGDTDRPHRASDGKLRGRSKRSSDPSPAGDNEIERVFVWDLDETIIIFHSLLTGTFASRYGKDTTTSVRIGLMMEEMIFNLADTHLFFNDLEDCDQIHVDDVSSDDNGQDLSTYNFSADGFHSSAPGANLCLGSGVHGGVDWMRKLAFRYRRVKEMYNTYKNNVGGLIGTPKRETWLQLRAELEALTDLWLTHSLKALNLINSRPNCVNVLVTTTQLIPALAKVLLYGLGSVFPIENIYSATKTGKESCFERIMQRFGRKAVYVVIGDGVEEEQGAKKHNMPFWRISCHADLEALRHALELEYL
Sequence (Q15475 whole entry, looked up): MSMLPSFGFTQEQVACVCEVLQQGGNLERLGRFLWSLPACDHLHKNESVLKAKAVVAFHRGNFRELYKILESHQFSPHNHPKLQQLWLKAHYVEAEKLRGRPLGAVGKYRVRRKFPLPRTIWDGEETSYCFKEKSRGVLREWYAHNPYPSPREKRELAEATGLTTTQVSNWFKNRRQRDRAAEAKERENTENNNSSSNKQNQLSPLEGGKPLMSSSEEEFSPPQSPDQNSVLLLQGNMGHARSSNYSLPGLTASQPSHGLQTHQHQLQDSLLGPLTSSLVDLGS
Outline: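 Compounds are tested against tagged Six1 and Eya2 proteins bridged by glutathione donor and nickel acceptor beads; after a one-hour incubation at 37 °C without light, AlphaScreen emission is recorded.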
On the % scale 0 is the no-effect control and ±100 the full control effect.

Compound	activity change
Cn1c(N)c(C(=O)COC(=O)COc2ccc(Cl)cc2)c(=O)n(C)c1=O	-10.5%
O=[N+]([O-])c1ccccc1S(=O)(=O)Nc1cccc2cccnc12	-91.7% (active)
COC(=O)c1ccc(NC(=O)CSc2nc(N)c(NC(=O)c3ccc(Br)o3)c(=O)[nH]2)cc1	-66.4% (active)
COC(=O)c1ccc2nc(-c3cccc(Br)c3)c(Cc3ccccc3C(F)(F)F)n2c1	-10.3%
C/C(=N/NC(=O)CCc1ccccc1)c1ccco1	2.7%
COC(=O)[C@]12CCCCC=C1N(Cc1ccc3c(c1)OCO3)C(=O)[C@H](CC(=O)N1CCOCC1)C2	7.68%
CC(C)CCNC(=O)C(C)N(C(=O)Cn1nnc(-c2ccc(F)cc2)n1)C1CCCC1 (stereo not given)	4.65%
Cc1ccc(S(=O)(=O)C2C(=O)NC3(C)CC2c2ccccc2O3)cc1 (stereo not given)	6.28%
COc1ccc(/C=N/NC(=O)C2CC2)c(OC)c1OC	3.31%
O=C1COc2ccc(S(=O)(=O)NCCc3ccc(Cl)cc3)cc2N1	6.96%
CC(C)c1cc(Cn2c3ccccc3c(=O)n2C(C)Cn2cc(C3CC3)nn2)on1 (stereo not given)	4.06%
CC1Cc2[nH][nH]c(=O)c2C(C2CC2)O1 (stereo not given)	-3.07%
Cc1c(C=O)n(C)n(-c2ccccc2)c1=O	15.7%
C=C(C)CNC(=S)N/N=C/c1ccccc1OCC(=O)O	0.44%
COC(=O)C[C@@H]1C=C[C@@H](NS(=O)(=O)c2cccc(OC)c2)[C@@H](CO)O1	-2.42%
CCOc1ccc(N/C(N)=N/c2nc(C)c(C)c(=O)[nH]2)cc1	1.12%
COc1ccc(/C=N/Nc2nc(-c3ccc(C)cc3)c(C#N)c(=O)[nH]2)cc1	1.97%
CCOC(=O)N1CCN(C(=O)C2CCN(c3ncnc4c3sc3cccc(F)c34)CC2)CC1	-5.48%
O=[N+]([O-])c1ccc2nc(-c3ccccn3)[nH]c2c1	-72.6% (active)
Cn1c(=O)c2c(nc(N/N=C/c3cccs3)n2Cc2ccc(Br)cc2)n(C)c1=O	29.6%
Cc1ccc(CNC(=O)CCCNC(=O)c2ccc(Cl)cc2)n1C	-7.14%
Cc1nc(N=C(N)N)nc2c(C)cccc12	-72.7% (active)
Cc1ccc(S(=O)(=O)N2CCC(N3CCCCCC3)CC2)cc1	-10.2%
Cc1cccc(NC(=O)c2cc(N3C(=O)CCC3=O)ccc2Cl)n1	3.08%
CCOC(=O)N1CCN(C(c2ccnc3ccccc23)c2nnnn2-c2c(C)cccc2C)CC1 (stereo not given)	18.3%
COc1ccc2c(c1)c(=Cc1ccc(N(C)C)cc1)c1cc(-c3ccccc3)[n+](C)n12	-69.4% (active)
O=C(Oc1cccnc1)c1cc2ccccc2oc1=O	-76% (active)
O=C1c2ccccc2C(=O)N1CCCc1nc(-c2ccccc2)no1	1.31%

Compound	activity change
COC(=O)[C@@]1(Sc2ccc(C)cc2)CC(=O)N(c2cccc(SC)c2)[C@@H]1c1ccccc1	-16.4%
O=S1(=O)CC(N2CCSCC2)CN1Cc1cn(Cc2cccc(Cl)c2)nn1 (stereo not given)	0.627%
S=C(Nc1cccnc1)Nc1ccccn1	6.86%
COC(=O)[C@@]12C[C@@H](CC(=O)NCCCCc3ccccc3)C(=O)N(Cc3ccccc3)C1=CCC(C)(C)C2	-3.62%
CCCc1nc2ccccc2n1C(C)C(=O)NC(C)(C)C (stereo not given)	-4.69%
Oc1cccc(/C=N/Nc2ccc(Cl)nn2)c1O	-85.5% (active)
COc1ccc(NC(=O)C2(C)Cc3c(-c4cccc(NC(C)=O)c4)ccnc3O2)cc1OC (stereo not given)	-4.36%
CCCCCCCCN1C(=O)[C@H](CC(=O)NCC23CC4CC(CC(C4)C2)C3)C[C@@]2(C(=O)OC)CCCCC=C12	-0.139%
CN(Cc1ccccc1)C(=O)[C@@H]1CCCN1C(=O)[C@@H]1CCCN1C(=O)c1c(F)cccc1F	7.39%
CCCCC(=O)NC(c1ccc(OC)c(OC)c1)c1ccc2cccnc2c1O (stereo not given)	-90.3% (active)
COC(=O)[C@]12CCCCC=C1N(CCC1=CCCCC1)C(=O)[C@H](CC(=O)NCC1CCCCC1)C2	-2.3%
CC(C)(C)OC(=O)NCCCCCNC(=O)c1nc[nH]c1C(=O)NCc1ccccc1	-0.665%
CCCCc1c(-c2ccc(Br)cc2)ncn1CCc1ccccc1OC	-13.5%
COc1ccc(NC(=O)CSc2ccc(-c3ccco3)nn2)c(OC)c1	-14.2%
COC(=O)[C@@]12C[C@@H](CC(=O)NCc3cccc(C(F)(F)F)c3)C(=O)N(Cc3ccco3)C1=CCC(C)(C)C2	-8.64%
O=C1CN(C(=O)c2ccccc2F)C(c2ccc(F)cc2)c2cc(F)ccc2N1 (stereo not given)	10.1%
C=CCC[C@H](CCCCC)OC(=O)/C=C/[C@H](O)[C@@H](O)C[C@@H](O)CC=C	9.69%
Cc1cc(C(=O)N/N=C/c2cc([N+](=O)[O-])cc(C)c2O)n[nH]1	-77.5% (active)
CCOC(=O)c1nc(Nc2ccc(C(=O)OC)cc2)c2ccccc2n1	-84.8% (active)
CC(C)c1ccc(Cc2nnc(NCCCO)[nH]c2=O)cc1	4.24%
Cc1ccc(-n2ncc3c(Nc4cccc(C(=O)O)c4)ncnc32)cc1	-66.4% (active)
Cc1ccc(Cn2cc(CN3CC(N4CCN(C)CC4)CS3(=O)=O)nn2)cc1 (stereo not given)	2.69%
CCOC(=O)[C@]12CCCC=C1N(CCC1=CCCCC1)C(=O)[C@H](CC(=O)NCCCOC)C2	-3.1%
CCOc1cc(N2CCOCC2)c(OCC)cc1NC(=O)COC(=O)[C@H](Cc1c[nH]c2ccccc12)NC(C)=O	0.0588%
Cc1c(NC(=O)CSc2nnnn2-c2ccc(C(=O)O)cc2)c(=O)n(-c2ccccc2)n1C	5.09%
COC(=O)C1=CN(c2c(C)cc(C)cc2C)C(N)=C(C#N)C1c1cccc(F)c1 (stereo not given)	-17.6%
O=C1NC[C@H](Cc2ccc(O)cc2)N(C[C@@H]2CCCN2C[C@H](Cc2ccccc2)N2C[C@H](Cc3ccccc3)N(CC3CCCCC3)C(=O)C2=O)C1=O	9.57%
